# A selection: hits, their analogues and other compounds. The true share with any hit is near 18%.
# DT40 TDP1 CPT – growth inhibition of DT40 Tdp1-/-;hTDP1 cells with camptothecin (screen for TDP1 inhibitors) | chicken DT40 Tdp1-/-;hTDP1 cells + 20 nM CPT, ATP luminescence, 48 h | Potency, µM (series often up to 46.2 µM), for the others: at the highest dose activity change, negative = growth inhibition, hits mostly inhibitors | AID 686979 | hit rate 12% among 420,000; note: potency is the fitted concentration of half-maximal effect; % is set by controls: 0 for no effect and ±100 for the full control effect; nearly all actives have a fitted effect of over 55% in size
#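 Chicken DT40 Tdp1-/- cells stably complemented with human TDP1 were seeded at 400 cells/well in medium containing 20 nM camptothecin, exposed to pin-transferred compounds, and grown at 37 °C for at least 48 hr. Viability was read as ATP luminescence.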
# IL-1B inflam inh – inflammasome signaling inhibition, IL-1 beta readout; THP-1 LPS/ATP IL-1B secretion, AlphaLISA, 16 h; active compounds read low; activity change, % at 57.5 µM; hit rate 4.7% among 360,000; AID 743279; in the data active = activity change below about -50%; inconclusive = mostly about -30% to -49%; note: % is set by controls: 0 for no effect and ±100 for the full control effect
#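 Secreted IL-1B measured by AlphaLISA bead assay after 16 h compound exposure of THP-1 cells; compounds (final up to 57.5 uM) added 1 h before LPS (250 ng/mL) and ATP (1.25 mM) stimulation; lower signal means less secretion.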
# TDP1 cell noCPT – qHTS for Inhibitors of human tyrosyl-DNA phosphodiesterase 1 (TDP1): qHTS in cells in absence of CPT | Potency, µM (doses to about 46.2 µM), inactives show top-dose activity change, negative = growth inhibition, usual class: inhibitors | hit rate 15% among 420,000 | AID 686978, 2013 | DT40 Tdp1-/- hTDP1 cells, no CPT, ATP luminescence, 48 h; note: potency is the fitted concentration of half-maximal effect; % is set by controls: 0 for no effect and ±100 for the full control effect; nearly all actives have a fitted effect of over 55% in size
#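 Growth of hTDP1-complemented DT40 Tdp1-knockout cells is measured by ATP luminescence after at least 48 hr compound exposure at 37 °C, with DMSO substituting for the 20 nM CPT used in the parallel screen.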
# TGFb inhibitor – TGF-b pathway inhibition | HepG2 CAGA-GFP TGF-b/SMAD3 reporter, GFP fluorescence, 18 h; TGF-beta stimulated, 500 pg/mL final | Potency, µM (doses to about 46.1 µM), for inactives: top-dose activity, negative = inhibition, most hits filed as inhibitors | hit rate 1.2% among 410,000 | AID 588855; note: potency is the fitted concentration of half-maximal effect; % is set by controls: 0 for no effect and ±100 for the full control effect; nearly all actives have a fitted effect of over 65% in size
#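 Read-out: total well GFP (ex488/em500-530) summed from mean per-cell fluorescence. Cells: HEPG2 CAGA-GFP, 1% FBS DMEM, 18 h at 37 degrees C with 500 pg/mL final TGF-beta. Unstimulated wells served as the full-inhibition control; stimulated DMSO wells = 0%.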
# HepG2 viability – counter-screen for TGF-b inhibitors: cytotoxicity in HepG2 cells | AID 588856 | Potency, µM (highest dose often 46.1 µM), inactives show at the highest dose activity change, negative = cytotoxicity, actives largely listed as cytotoxic | HepG2 CAGA-GFP viability, ATP luminescence, 18 h | hit rate 0.76% among 410,000; note: potency is the fitted concentration of half-maximal effect
#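 CellTiter-Glo luminescence gave cytotoxicity after 18 hours at 37 degrees C. The cells were HepG2 CAGA-GFP in 1% FBS DMEM, stimulated with 500 pg/mL TGF-beta after compound addition. %Activity was normalised to no-cell wells (complete cell-killing) and DMSO (no toxicity), and curves were fitted and classified.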
# TDP1 block – blocks human tyrosyl-DNA phosphodiesterase 1 | Q9NUW8 | recombinant TDP1, AlphaScreen DNA substrate cleavage | Potency, µM (doses to about 130 µM), without a hit: at the highest dose activity change, negative = inhibition, hits mostly inhibitors | hit rate 0.28% among 350,000 | AID 485290; note: potency is the fitted concentration of half-maximal effect; % is set by controls: 0 for no effect and ±100 for the full control effect; nearly all actives have a fitted effect of over 40% in size
# Target sequence (Q9NUW8 whole entry, looked up): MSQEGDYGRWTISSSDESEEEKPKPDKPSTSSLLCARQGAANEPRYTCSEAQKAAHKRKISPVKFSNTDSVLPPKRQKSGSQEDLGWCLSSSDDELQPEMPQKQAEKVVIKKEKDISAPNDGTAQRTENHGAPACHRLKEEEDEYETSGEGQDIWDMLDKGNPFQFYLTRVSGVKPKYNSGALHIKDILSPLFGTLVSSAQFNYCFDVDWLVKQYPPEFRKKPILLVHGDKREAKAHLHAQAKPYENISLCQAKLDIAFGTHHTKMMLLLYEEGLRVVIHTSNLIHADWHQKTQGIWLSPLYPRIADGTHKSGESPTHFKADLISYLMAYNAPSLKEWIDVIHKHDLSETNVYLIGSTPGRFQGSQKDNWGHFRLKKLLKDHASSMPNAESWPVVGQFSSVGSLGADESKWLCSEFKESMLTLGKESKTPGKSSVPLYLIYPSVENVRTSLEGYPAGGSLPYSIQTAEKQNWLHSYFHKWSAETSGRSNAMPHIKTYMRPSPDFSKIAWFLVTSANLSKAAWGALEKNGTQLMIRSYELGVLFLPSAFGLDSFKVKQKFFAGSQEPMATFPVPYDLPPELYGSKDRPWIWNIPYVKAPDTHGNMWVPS
#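 Enzyme-compound mixtures sat 15 min at room temperature, followed by a 5 min reaction with 15 nM final substrate and 10 min with AlphaScreen beads. Recombinant human Tdp1 was used at 1 nM final.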
# * = called active by the depositor; ? = inconclusive; nt = no result shown; [ ] = remark or other dose. Unless noted, calls come from the whole dose curve; as a rule, active = well fitted curve in the direction sought with a large enough effect; inconclusive = small, poorly fitted or top-dose-only effect, or another doubt; inactive = no such curve, though single readings can be large; an effect the other way counts as inactive or inconclusive.
SMILES,DT40 TDP1 CPT,IL-1B inflam inh,TDP1 cell noCPT,TGFb inhibitor,HepG2 viability,TDP1 block
O=C1c2ccccc2C(=O)C1Cc1cccc2ccccc12,14µM*,15,-27%,0%,-15%,-1%
COc1cccc(/C(C)=N/Nc2ccc(S(=O)(=O)N3CCCCC3)cn2)c1,?,-2,2.9µM*,?,-33%,2%
COc1ccc2c(c1)O[C@@H](c1ccc3c(c1)OCO3)[C@H](OC(=O)NCc1ccc3c(c1)OCO3)C2=O,nt,nt,nt,nt,nt,4%
O=C(CS(=O)(=O)c1c[nH]c2ccccc12)N1CCCCCC1,2%,10,-13%,-1%,17%,2%
Cc1ncc2c(c1CNC(=O)c1ccc3c(c1)OCO3)CCN(C(=O)/C=C/c1ccc(Cl)cc1)C2,-9%[9.04 µM],nt,-27%,nt,nt,nt
CCN1CCN(c2ccc(S(=O)(=O)N3CCCCC3)cc2NC(=O)c2ccc(F)cc2)CC1,?,-9,21µM*,?,-36%,4%
c1csc(C2=Nn3c(nnc3-c3ccncc3)SC2)c1,15µM*,-75*,15µM*,?,-39%,4%
Cc1ccc(CN2C(=O)N(c3ccc(C)c(Cl)c3)S(=O)(=O)c3ccccc32)cc1,?,nt,?,?,-2%,7%
Cc1ccc(CNC(=O)c2ccc(N3CCCC3)c(NC(=O)Nc3ccc(C)cc3)c2)cc1,15µM*,nt,23µM*,6%,-2%,-1%
COc1ccc(-n2cc(C(=O)Nc3cc(F)ccc3F)c3ccccc3c2=O)cc1,?,nt,?,-33%,-3%,9%
C=C1CCN(C(C)C(=O)OCc2ccc(C)cc2)S(=O)(=O)c2ccccc21 (stereo unspecified),nt,nt,nt,2%,-28%,-9%
C/C=C\C1=C(CO)C(=O)C2O[C@]2(CC=C(C)C)C1=O (stereo partly specified),nt,nt,nt,nt,nt,-5%[21 µM]
Cc1ccc(NC(=S)Nc2ccc(Br)cc2)cc1,-22%,-17,?,30%,-3%,0%
C=CCc1ccc(O)c(-c2ccc(O)c(CC=C)c2)c1,?,?,18µM*,?,-108%,13%
CCOc1cc2c(cc1OCC)C(CC(=O)O)N(C(=O)Nc1ccccc1C(F)(F)F)CC2 (stereo unspecified),?,nt,?,-3%,0%,-1%
CCOc1ccc(NC(=O)CN(C)C(=O)c2cn(-c3ccccc3)nc2-c2cccs2)cc1OCC,18µM*,0,?,?,-3%,4%
CC/C(=N\NC(N)=O)c1ccc(OC(F)F)cc1,-1%,-20,-12%,14%,2%,-3%
CC1CCN(S(=O)(=O)c2ccc3nc(NCc4ccccc4)ccc3c2)CC1,10µM*,nt,10µM*,?,-21%,0%
O=C1C=CC2(O[C@H](c3ccccc3)[C@@H](c3ccccc3)O2)[C@H](Sc2ccccc2O)C1,0.46µM*,-117*,0.58µM*,2.8µM*,-103%,nt
CCOc1ccc(NC(=O)c2sc3nc4c(cc3c2N)CN(Cc2ccccc2)CC4)cc1,?,nt,?,-1%,-54%,3%
Nc1[nH]c(C(=O)c2ccccc2)c(-c2ccc(Br)cc2)c1C(=O)c1ccc(Br)cc1,-13%,38,-14%,nt,nt,nt
N#CCc1ccc(-c2cccc3nccn23)cc1,-13%,7,-11%,-23%,-11%,nt
C=C(C)CN(CC)c1nc(N)c2c(N)nc3c(c2c1C#N)CC(=O)N3C12CC3CC(CC(C3)C1)C2,3.3µM*,-60*,3.3µM*,-3%,-14%,9%
O=c1ccc2nc3ccccc3sc-2c1,0.65µM*,-102*,1.5µM*,20µM*,25µM*,nt
C=C1NN(Cc2ccc(OC)cc2)C(=O)N1c1ccccc1,-4%,nt,-27%,0%,-2%,nt
SMILES,DT40 TDP1 CPT,IL-1B inflam inh,TDP1 cell noCPT,TGFb inhibitor,HepG2 viability,TDP1 block
CN(CCc1ccccc1)C(C(=O)Nc1ccc2c(c1)OCCO2)c1ccnc2ccccc12 (stereo unspecified),?,-18,?,?,-1%,nt
C[C@@H]1CN([C@@H](C)CO)C(=O)CCCn2nncc2CO[C@@H]1CN(C)S(=O)(=O)c1ccc(Oc2ccccc2)cc1,?,-10,?,5%,-21%,nt
CCN(CC)S(=O)(=O)c1cc(NC(=O)CSc2nc3c(cc2C#N)C(=O)CC(C)(C)C3)ccc1C,?,-57*,18µM*,-28%,7%,6%
Cc1cccc(C)c1-n1nnnc1C(c1ccnc2ccccc12)N1CCN(C(=O)OC(C)(C)C)CC1 (stereo unspecified),0%,6,1%,nt,nt,nt
CCOc1ccc(CNc2ccc(S(N)(=O)=O)cc2)cc1,?,12,?,-6%,2%,5%
CCn1c(=O)n(CC)c2cc(N3CCCC3)c(NC(=O)c3ccccc3F)cc21,18µM*,?,12µM*,0%,-15%,9%
COc1ccc(NC(=O)CN2CCN(C(C)=O)CC2)cc1S(=O)(=O)N1CCOCC1,1%,34,2%,6%,1%,2%
CC(CC(=O)c1ccc(F)cc1)N1CCN(c2ccccc2)CC1 (stereo unspecified),18µM*,-15,?,-5%,11%,nt
OC(CN1CCN(C(c2ccccc2)c2ccccc2)CC1)c1ccccc1 (stereo unspecified),?,0,?,-24%,-27%,nt
CCOc1cc(/C=C2\CN(C)C/C(=C\c3ccc(O)c(OCC)c3)C2=O)ccc1O,5.2µM*,-105*,2.3µM*,?,-55%,nt
OCCN1CCN(c2ncnc3ccc(Br)cc23)CC1,-89%,-24,4.1µM*,6%,1%,6%
COc1ccc(-c2csc(NC(=O)[C@H](C)N3C(=O)C4CC=CCC4C3=O)n2)cc1OC (stereo partly specified),?,-4,?,-15%,-1%,2%
COC(=O)c1ccc(NC(=O)c2cccc(N3C(=O)CCC3=O)c2)cc1,4%,13,-21%,0%,5%,-7%
O=C(N/N=C/C(Cl)=C\c1ccccc1)c1cccs1,?,-6,9.2µM*,0%,-5%,4%
COc1cc(=O)n2c(c1C(=O)NCc1ccco1)CCN(Cc1ccc(F)cc1Cl)CC2,0.21µM*,nt,2.9µM*,nt,nt,nt

# Source: PubChem
